Columns and labels:
[1] = biological target: Ephrin type-A receptor 5 (Homo sapiens) (UniProt P54756); conditions: at 1 µM
[2] = biological target: Ephrin type-A receptor 5 (Homo sapiens) (UniProt P54756); conditions: at 10 µM
[3] = biological target: Ephrin type-A receptor 7 (Homo sapiens) (UniProt Q15375); conditions: at 1 µM
[4] = biological target: Ephrin type-A receptor 7 (Homo sapiens) (UniProt Q15375); conditions: at 10 µM
[5] = biological target: T1, Ephrin type-A receptor 8 (Homo sapiens) (UniProt P29322); conditions: at 10 µM
T1 sequence (whole entry): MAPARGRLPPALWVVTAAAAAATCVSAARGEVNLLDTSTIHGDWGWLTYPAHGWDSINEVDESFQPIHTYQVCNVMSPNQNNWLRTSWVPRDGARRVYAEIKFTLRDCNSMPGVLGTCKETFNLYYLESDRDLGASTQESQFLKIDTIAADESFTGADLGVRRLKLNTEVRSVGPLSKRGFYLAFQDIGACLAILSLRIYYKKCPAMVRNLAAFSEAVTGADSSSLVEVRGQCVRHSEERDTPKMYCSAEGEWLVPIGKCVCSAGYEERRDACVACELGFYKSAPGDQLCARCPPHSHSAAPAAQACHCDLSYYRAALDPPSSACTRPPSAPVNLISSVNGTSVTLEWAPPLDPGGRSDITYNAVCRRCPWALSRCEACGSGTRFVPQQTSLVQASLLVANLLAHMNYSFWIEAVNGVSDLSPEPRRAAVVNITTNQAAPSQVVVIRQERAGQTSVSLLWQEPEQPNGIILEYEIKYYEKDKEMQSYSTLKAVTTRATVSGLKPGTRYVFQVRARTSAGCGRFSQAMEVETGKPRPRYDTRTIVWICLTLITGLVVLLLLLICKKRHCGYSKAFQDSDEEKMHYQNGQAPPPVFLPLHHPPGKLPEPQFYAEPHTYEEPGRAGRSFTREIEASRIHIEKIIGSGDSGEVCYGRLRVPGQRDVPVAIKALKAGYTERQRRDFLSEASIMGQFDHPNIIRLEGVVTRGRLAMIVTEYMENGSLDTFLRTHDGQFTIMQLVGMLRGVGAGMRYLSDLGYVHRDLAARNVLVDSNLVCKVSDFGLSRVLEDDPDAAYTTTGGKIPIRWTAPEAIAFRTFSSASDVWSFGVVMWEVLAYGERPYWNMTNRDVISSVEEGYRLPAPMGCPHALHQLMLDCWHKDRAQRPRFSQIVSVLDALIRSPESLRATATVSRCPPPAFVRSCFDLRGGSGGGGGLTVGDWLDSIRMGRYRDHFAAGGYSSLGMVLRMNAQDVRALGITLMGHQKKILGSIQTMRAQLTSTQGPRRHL

[6] = biological target: T2, Ephrin type-B receptor 1 (Homo sapiens) (UniProt P54762); conditions: at 10 µM
T2 sequence (whole entry): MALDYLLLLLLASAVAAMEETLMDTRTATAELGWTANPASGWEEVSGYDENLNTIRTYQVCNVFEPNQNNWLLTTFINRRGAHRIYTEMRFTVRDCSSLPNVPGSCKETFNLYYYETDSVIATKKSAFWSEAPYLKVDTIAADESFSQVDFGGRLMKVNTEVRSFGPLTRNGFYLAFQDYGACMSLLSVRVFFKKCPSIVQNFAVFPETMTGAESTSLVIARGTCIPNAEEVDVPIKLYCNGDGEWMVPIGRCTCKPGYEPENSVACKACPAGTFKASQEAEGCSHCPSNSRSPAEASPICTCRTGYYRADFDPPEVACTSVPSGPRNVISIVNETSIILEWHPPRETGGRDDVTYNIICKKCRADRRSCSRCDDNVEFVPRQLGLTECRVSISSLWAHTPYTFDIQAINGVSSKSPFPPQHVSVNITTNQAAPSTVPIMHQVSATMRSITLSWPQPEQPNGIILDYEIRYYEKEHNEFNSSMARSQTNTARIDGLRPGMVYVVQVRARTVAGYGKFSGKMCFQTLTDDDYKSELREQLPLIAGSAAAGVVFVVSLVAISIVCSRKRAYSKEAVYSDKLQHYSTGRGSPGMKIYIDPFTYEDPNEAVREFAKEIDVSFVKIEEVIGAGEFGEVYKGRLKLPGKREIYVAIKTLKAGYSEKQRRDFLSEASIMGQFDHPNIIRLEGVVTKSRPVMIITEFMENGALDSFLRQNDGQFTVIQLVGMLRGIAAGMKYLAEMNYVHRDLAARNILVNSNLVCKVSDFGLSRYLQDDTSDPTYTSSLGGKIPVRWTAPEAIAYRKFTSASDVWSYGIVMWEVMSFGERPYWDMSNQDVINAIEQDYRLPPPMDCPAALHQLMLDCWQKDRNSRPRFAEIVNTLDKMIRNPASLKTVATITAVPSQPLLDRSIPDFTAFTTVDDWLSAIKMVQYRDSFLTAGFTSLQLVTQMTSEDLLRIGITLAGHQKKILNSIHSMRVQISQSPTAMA

[7] = biological target: T3, Ephrin type-B receptor 2 (Homo sapiens) (UniProt P29323); conditions: at 10 µM
T3 sequence (whole entry): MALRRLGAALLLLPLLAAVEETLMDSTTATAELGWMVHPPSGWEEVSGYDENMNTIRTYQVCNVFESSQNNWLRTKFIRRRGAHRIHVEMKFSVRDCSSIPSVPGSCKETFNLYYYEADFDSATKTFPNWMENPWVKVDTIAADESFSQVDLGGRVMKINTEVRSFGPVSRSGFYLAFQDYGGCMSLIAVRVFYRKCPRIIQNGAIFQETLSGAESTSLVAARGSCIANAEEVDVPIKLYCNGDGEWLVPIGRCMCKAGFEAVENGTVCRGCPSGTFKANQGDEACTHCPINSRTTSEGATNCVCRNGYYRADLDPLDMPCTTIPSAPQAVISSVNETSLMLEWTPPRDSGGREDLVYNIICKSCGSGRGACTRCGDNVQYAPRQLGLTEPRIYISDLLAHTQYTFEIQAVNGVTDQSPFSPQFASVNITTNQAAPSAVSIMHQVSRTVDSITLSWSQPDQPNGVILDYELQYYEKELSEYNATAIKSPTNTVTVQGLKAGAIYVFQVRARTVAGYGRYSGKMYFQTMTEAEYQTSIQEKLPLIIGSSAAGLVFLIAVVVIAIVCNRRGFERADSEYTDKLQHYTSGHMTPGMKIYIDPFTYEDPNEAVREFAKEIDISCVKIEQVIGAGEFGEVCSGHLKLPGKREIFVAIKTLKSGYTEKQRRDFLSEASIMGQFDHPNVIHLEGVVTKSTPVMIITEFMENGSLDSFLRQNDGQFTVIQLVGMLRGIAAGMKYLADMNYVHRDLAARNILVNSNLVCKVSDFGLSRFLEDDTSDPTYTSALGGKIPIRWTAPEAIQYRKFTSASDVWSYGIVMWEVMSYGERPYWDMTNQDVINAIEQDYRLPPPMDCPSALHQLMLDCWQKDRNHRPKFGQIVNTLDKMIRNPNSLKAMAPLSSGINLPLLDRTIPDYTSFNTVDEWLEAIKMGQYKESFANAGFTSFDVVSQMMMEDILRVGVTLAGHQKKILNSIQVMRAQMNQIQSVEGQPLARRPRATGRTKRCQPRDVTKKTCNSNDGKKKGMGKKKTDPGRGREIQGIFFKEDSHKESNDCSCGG

[8] = biological target: T4, Ephrin type-B receptor 3 (Homo sapiens) (UniProt P54753); conditions: at 10 µM
T4 sequence (whole entry): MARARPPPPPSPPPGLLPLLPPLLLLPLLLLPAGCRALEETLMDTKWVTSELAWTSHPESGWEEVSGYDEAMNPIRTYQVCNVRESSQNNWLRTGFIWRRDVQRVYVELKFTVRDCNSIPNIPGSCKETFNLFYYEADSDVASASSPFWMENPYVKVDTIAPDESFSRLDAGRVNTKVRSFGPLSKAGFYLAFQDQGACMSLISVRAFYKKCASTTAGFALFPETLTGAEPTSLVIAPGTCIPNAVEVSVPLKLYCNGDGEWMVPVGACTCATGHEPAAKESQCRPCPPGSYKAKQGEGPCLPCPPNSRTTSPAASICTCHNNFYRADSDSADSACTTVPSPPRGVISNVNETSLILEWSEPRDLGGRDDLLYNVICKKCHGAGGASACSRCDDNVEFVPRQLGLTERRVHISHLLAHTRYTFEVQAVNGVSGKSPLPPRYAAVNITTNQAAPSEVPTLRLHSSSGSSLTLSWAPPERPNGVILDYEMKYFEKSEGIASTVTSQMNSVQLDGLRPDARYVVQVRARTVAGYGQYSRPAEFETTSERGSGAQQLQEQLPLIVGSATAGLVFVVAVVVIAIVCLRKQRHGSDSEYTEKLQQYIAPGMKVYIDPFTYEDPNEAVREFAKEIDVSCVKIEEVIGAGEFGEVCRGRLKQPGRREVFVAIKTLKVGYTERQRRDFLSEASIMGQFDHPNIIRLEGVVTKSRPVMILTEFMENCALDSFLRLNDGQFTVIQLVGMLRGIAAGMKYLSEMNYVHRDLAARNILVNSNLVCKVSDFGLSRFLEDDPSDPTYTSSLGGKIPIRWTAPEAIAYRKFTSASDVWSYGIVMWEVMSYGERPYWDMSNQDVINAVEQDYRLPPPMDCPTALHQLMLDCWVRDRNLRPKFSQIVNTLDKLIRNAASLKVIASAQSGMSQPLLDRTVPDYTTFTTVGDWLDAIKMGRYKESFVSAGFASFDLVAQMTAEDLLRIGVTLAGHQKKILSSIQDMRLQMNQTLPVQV

[9] = biological target: T5, Ephrin type-B receptor 4 (Homo sapiens) (UniProt P54760); conditions: at 1 µM
T5 sequence (whole entry): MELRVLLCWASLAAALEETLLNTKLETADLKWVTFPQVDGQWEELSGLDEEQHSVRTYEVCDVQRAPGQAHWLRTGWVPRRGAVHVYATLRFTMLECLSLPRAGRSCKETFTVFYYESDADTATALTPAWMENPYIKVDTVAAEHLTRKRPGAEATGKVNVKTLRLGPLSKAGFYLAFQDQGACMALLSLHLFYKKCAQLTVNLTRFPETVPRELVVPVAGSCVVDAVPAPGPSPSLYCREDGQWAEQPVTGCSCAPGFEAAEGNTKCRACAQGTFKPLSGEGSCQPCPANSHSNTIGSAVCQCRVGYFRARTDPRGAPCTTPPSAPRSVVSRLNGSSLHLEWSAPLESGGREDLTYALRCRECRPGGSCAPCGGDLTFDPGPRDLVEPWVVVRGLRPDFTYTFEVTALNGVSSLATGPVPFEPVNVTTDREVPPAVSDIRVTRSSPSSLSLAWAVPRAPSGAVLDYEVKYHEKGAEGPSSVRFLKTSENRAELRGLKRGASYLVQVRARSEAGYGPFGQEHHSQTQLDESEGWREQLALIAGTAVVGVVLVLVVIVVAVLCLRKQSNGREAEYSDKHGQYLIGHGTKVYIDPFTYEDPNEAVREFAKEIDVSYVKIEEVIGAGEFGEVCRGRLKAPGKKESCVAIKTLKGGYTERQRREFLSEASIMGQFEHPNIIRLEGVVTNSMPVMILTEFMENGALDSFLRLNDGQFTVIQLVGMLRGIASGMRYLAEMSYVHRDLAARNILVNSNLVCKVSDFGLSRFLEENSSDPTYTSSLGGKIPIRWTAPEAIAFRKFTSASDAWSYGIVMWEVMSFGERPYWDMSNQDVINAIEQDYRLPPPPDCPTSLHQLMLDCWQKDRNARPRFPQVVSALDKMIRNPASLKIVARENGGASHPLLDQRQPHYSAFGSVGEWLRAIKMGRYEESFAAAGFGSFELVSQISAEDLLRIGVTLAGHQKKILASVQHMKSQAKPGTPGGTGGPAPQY

[10] = biological target: T5, Ephrin type-B receptor 4 (Homo sapiens); conditions: at 10 µM
[11] = biological target: Receptor tyrosine-protein kinase erbB-4 (Homo sapiens) (UniProt Q15303); conditions: at 1 µM
Chain of Receptor tyrosine-protein kinase erbB-4 (Homo sapiens) (Q15303 whole entry): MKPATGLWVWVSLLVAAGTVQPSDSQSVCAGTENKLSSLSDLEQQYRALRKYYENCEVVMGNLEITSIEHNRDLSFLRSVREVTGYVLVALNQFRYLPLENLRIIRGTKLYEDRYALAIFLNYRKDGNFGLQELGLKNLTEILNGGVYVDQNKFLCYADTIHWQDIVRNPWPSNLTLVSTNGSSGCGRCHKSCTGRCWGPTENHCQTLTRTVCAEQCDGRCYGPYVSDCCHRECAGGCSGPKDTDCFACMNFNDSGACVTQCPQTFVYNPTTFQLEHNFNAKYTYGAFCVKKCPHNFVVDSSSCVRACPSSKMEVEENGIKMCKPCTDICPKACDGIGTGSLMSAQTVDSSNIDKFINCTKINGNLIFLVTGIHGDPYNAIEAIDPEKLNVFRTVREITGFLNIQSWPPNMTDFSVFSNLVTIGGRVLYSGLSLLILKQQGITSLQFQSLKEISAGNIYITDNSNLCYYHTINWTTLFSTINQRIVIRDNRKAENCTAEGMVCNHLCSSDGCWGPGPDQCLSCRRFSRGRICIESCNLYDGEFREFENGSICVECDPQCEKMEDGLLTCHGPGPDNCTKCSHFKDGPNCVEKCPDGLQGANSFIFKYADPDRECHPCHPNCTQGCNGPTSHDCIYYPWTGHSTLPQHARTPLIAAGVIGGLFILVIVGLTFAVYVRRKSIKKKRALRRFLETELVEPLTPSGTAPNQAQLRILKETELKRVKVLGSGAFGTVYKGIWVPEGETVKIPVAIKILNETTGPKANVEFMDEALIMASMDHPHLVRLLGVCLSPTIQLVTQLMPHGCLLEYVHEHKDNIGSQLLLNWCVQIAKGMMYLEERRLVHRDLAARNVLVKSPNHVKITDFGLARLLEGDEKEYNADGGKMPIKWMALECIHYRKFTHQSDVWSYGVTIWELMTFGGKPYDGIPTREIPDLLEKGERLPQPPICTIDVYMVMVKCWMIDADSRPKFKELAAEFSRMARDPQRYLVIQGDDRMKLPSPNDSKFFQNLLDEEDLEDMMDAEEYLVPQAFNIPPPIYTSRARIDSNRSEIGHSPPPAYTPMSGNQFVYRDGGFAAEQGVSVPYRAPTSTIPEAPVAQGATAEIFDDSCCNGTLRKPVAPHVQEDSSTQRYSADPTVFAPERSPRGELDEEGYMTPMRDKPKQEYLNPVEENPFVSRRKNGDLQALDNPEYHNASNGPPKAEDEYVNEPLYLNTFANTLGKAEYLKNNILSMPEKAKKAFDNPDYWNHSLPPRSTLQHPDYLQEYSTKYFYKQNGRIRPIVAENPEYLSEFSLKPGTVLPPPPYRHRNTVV

[12] = biological target: Receptor tyrosine-protein kinase erbB-4 (Homo sapiens) (UniProt Q15303); conditions: at 10 µM
[13] = biological target: Focal adhesion kinase 1 (Homo sapiens) (UniProt Q05397); conditions: at 1 µM
Chain of Focal adhesion kinase 1 (Homo sapiens) (Q05397 2-1052 limits assumed): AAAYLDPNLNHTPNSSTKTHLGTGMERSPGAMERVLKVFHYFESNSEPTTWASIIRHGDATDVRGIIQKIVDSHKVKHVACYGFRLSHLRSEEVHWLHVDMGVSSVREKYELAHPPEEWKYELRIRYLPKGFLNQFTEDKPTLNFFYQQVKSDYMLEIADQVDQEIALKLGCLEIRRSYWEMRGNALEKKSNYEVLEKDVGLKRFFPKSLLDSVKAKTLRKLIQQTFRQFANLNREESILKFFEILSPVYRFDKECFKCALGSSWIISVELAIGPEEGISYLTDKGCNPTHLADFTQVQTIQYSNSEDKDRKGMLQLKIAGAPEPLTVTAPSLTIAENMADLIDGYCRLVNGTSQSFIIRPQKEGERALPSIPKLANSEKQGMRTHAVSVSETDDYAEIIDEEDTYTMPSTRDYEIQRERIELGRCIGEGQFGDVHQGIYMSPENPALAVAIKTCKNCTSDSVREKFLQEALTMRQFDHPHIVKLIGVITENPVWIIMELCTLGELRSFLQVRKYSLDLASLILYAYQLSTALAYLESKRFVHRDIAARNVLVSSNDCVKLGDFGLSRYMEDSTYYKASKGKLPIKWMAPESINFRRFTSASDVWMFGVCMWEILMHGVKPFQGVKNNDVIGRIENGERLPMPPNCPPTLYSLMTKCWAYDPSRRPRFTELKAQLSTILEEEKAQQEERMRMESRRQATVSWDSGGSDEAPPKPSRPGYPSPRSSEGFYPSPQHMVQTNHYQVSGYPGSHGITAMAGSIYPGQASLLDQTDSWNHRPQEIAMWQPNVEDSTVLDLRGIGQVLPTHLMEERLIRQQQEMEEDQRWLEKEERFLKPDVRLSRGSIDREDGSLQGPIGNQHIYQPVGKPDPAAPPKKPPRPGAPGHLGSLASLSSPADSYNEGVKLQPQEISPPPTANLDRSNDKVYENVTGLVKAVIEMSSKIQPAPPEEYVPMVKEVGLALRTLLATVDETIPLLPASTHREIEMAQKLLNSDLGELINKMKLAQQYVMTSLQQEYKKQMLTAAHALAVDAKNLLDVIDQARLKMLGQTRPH

[14] = biological target: T2, Ephrin type-B receptor 1 (Homo sapiens); conditions: at 1 µM

Chain of Ephrin type-A receptor 5 (Homo sapiens) (P54756 whole entry): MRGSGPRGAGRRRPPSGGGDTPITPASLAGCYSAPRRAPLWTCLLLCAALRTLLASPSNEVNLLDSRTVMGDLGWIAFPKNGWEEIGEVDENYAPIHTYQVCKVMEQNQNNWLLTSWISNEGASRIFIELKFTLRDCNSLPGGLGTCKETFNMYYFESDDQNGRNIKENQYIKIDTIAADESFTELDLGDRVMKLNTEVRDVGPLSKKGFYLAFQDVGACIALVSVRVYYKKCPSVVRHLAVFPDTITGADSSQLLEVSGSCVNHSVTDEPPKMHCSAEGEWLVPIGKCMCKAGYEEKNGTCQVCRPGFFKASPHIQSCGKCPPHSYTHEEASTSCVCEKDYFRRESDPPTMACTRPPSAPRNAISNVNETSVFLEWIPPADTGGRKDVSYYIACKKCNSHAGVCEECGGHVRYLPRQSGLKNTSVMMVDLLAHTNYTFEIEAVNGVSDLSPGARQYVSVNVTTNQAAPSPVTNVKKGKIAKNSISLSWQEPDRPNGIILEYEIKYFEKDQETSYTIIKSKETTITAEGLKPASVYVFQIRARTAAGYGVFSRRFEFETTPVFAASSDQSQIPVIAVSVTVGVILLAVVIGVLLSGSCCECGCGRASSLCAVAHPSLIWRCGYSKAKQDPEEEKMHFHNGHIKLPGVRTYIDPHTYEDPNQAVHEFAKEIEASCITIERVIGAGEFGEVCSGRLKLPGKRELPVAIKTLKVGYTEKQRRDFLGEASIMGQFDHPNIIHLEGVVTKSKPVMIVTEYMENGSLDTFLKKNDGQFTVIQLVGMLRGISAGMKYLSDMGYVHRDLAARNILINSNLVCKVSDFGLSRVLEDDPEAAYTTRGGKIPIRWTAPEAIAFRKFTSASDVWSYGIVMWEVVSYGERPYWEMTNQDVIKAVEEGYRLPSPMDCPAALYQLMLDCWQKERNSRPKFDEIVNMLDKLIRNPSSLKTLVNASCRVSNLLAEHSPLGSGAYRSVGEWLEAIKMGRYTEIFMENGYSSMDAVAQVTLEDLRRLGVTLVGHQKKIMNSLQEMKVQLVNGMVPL
Chain of Ephrin type-A receptor 7 (Homo sapiens) (Q15375 28-998 limits assumed): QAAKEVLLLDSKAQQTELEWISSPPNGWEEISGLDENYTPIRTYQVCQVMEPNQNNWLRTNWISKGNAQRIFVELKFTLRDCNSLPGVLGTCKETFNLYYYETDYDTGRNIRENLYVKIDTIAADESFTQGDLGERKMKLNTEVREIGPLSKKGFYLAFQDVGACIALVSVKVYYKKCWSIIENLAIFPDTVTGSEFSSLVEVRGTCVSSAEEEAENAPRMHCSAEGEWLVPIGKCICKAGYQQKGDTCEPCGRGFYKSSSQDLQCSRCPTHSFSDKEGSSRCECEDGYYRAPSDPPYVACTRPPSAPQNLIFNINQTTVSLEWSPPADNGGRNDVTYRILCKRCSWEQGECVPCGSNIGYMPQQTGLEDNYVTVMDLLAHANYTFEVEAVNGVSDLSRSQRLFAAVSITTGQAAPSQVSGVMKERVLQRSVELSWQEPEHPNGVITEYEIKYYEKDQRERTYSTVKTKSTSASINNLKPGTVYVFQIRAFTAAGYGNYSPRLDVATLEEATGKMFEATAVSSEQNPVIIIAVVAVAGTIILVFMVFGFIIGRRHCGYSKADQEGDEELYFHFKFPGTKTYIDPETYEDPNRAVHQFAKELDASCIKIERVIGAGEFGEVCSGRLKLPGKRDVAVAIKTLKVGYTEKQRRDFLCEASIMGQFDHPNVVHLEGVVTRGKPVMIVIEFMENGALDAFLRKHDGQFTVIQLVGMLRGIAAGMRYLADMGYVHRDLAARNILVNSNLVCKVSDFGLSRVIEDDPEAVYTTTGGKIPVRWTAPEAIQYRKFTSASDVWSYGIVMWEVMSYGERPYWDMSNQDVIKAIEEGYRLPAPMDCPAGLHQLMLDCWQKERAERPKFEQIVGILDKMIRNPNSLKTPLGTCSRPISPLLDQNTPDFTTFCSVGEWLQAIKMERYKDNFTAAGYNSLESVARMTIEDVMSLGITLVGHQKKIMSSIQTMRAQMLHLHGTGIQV

Compound	residual activity [1] [%]	residual activity [2] [%]	residual activity [3] [%]	residual activity [4] [%]	residual activity [5] [%]	residual activity [6] [%]	residual activity [7] [%]	residual activity [8] [%]	residual activity [9] [%]	residual activity [10] [%]	residual activity [11] [%]	residual activity [12] [%]	residual activity [13] [%]	residual activity [14] [%]
O=C(c1cc2cc(O)ccc2[nH]1)c1cc2cc(O)ccc2[nH]1	78	32	83	66	73	28	24	126	72	13	73	63	112	–
COc1ccc(Cl)cc1NC(=O)Nc1cc(C)nc2ccccc12	97	86	83	56	–	68	–	–	96	100	96	80	127	88
